According to PubChem BioAssay AID651692 (Broad Institute, 2012):
Results with a measured potency or affinity are listed apart. Active and inactive are the calls of the source.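 How the source made its calls: active means fitted half-maximal concentration for loss of cell signal no higher than twice the top valid tested concentration; inconclusive means flat curve at 30 to 70% inhibition, or poor fit; inactive means flat within 30%, signal rise, or potency above limit.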

test: cytotoxicity toward MDA-MB-231 breast cancer cells – cell-based, CellTiter-Glo luminescence, cherry-pick, cytotoxicity control for RAD54 inhibitor project, dose response (AID 651692); conditions: MDA-MB-231 viability, 24 h; series mostly up to 26 µM;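 further: more negative values mean stronger loss of viable cell signal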

SMILES | outcome
OCCN1CCN(c2nc(-c3ccccc3O)nc3ccccc23)CC1 | inactive
COc1ccc(-c2cc3nc(NCCCN(C)C)n(C)c(=O)c3s2)cc1OC | inactive
COc1ccc(Cl)c2sc(N(CCN(C)C)C(=O)C3=COCCO3)nc12 | inactive
Cc1cccc(Cn2c(Sc3nc(C)cs3)nc3c2c(=O)[nH]c(=O)n3C)c1 | inactive
Cc1ccsc1-c1cc2nc(NCCCN(C)C)n(C)c(=O)c2s1 | inactive
CN(C)CCCNc1nc2cc(-c3cccc(Cl)c3)sc2c(=O)n1C | inactive
CN(C)CCNC(=O)c1cccc(-c2cnc3c(NC=O)cc(-c4cccc(F)c4)cn23)c1 | inactive
Cc1ccc(OCC(=O)Nc2cccc(-c3nnc(-c4ccccc4)o3)c2)c(C)c1 | inactive
CCOC(=O)c1cnc2ccc(OC)cc2c1Nc1ccc(N2CCN(C)CC2)cc1 | inactive
COc1ccc(OC)c(Nc2nc(NCCCN(C)C)nc(N)c2[N+](=O)[O-])c1 | inactive
CC1CCCCC1NC(=O)C1Cc2ccccc2CN1S(C)(=O)=O (centres undefined) | inactive
C=CC(=O)Nc1ccc(N(C)c2ccnc(Nc3ccc(N4CCN(C)CC4)cc3)n2)cc1 | inactive
CCOC(=O)c1cnc2ccc(OCC)cc2c1NCCCN1CCOCC1 | inactive
COc1ccc(Nc2c3c(nc4ccc(C)cc24)CCC3)cc1 | inactive
CCN(CC)CCNC(=O)c1cc2cc3ccc(OC)cc3nc2o1 | inactive
CCN1CCCC1CNC(=O)c1cc2c(-c3cccc(OC)c3)nn(C)c2s1 (centres undefined) | inactive
Oc1ccc(Nc2ccnc3cc(Cl)ccc23)cc1 | inactive
CN(C)CCOc1nc(-c2ccccc2)nc2c1oc1ccccc12 | inactive
CC(=O)Nc1sc2c(c1-c1nc3ccccc3s1)CN(C(C)C)CC2 | inactive
Cc1ccc2nc3c(c(Nc4ccc(O)cc4)c2c1)CCC3 | inactive

SMILES | outcome
c1ccc2c(c1)oc1c(Nc3ccc(CN4CCOCC4)cc3)ncnc12 | inactive
CN1CCN(CCCNC(=O)c2cc3c(=O)oc4ccccc4c3s2)CC1 | inactive
Cn1c2ccc(F)cc2c2ncn(CCCN(CCO)CCO)c(=O)c21 | inactive
c1c[nH]c(CN2CCN(Cc3ncc[nH]3)CC2)n1 | inactive
CCOCCCNC(=S)Nc1ccc2nc(N3CCN(CC)CC3)cc(C)c2c1 | inactive
Cc1cccn2c(=O)c3cc(C(=O)NCCN4CCOCC4)c(=N)n(CCCN4CCOCC4)c3nc12 | inactive
CCOC(=O)Nc1c2ccccc2nc2ccccc12 | inactive
Cc1ccc(S(=O)(=O)NCCCNS(=O)(=O)c2ccccc2[N+](=O)[O-])cc1 | inactive
NCc1csc(Nc2nncc3ccccc23)n1 | inactive
Cc1c(Cl)ccc(S(=O)(=O)NCCCn2ccnc2)c1Cl | inactive
CCN1CCN(C(=S)Nc2ccc3nc(N4CCN(CC)CC4)cc(C)c3c2)CC1 | inactive
Cc1ccc(-c2nc(N3CCN(C)CC3)c3ccccc3n2)cc1 | inactive
CCN(CC)CC(=O)Nc1cc(N(C)C)nc2ccccc12 | inactive
COc1cccc(-c2cc3nc(NCCN4CCCC4)n(C)c(=O)c3s2)c1 | inactive
CCCCN(C)CCNC(=S)Nc1ccc2nc(N3CCN(CC)CC3)cc(C)c2c1 | inactive
CC(C)OCC(O)CN1CCN(CCN2C(=O)c3cccc4cccc(c34)C2=O)CC1 (centres undefined) | inactive
Cc1cccn2c(=O)c3cc(C(=O)NCc4ccccc4)c(=N)n(CCCN4CCOCC4)c3nc12 | inactive
N=c1c(C(=O)NCCN2CCOCC2)cc2c(=O)n3ccccc3nc2n1CCCN1CCOCC1 | inactive
COc1ccc(-c2cnc3c(NC(C)=O)cc(-c4cccc(C(=O)NCCN(C)C)c4)cn23)cc1OC | inactive
